# According to PubChem BioAssay (EPA / NIEHS):
# Results filed as inconclusive are left out. Active and inactive are the calls of the source. Rule for the calls: active = hit-call score of the fitted dose curve at least 0.9, where 1 is the maximum; inconclusive = response in the unintended direction; inactive = score below 0.9.
# Experiment: ATG_XTT_Cytotoxicity: Cytotoxicity Assessment in the Attagene TRANS-FACTORIAL HepG2 Assay (AID 2283584)
# Method in brief: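 HepG2 cells transiently transfected with GAL4-UAS multiple reporter units, dosed 24 h; cytotoxicity read by XTT as loss of signal versus DMSO baseline.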
row,SMILES,outcome
1,N#Cc1ccc(O)cc1,inactive
2,CCCCC(CC)COP(=O)(Oc1ccccc1)Oc1ccccc1 (stereo unspecified),inactive
3,Cc1c([N+](=O)[O-])cc2c(c1[N+](=O)[O-])C(C)(C)CC2(C)C,inactive
4,O=P(OCC(Br)CBr)(OCC(Br)CBr)OCC(Br)CBr (stereo unspecified),inactive
5,Clc1ccc(Oc2ccccc2)cc1,inactive
6,C/C(=N\NC(=O)Nc1cc(F)cc(F)c1)c1ncccc1C(=O)O,inactive
7,CC(=O)CCc1ccc2c(c1)OCO2,inactive
8,CC(C)CBr,inactive
9,CCOP(=S)(S)OCC,inactive
10,Cc1cc(C)c(C(=O)P(=O)(c2ccccc2)c2ccccc2)c(C)c1,inactive
11,c1ccc2c(c1)sc1ccccc12,inactive
12,O=c1[nH]c2ccccc2c(=O)o1,inactive
13,COP(=O)(O)OC,inactive
14,Nc1ccc([N+](=O)[O-])cc1Cl,inactive
15,O=c1ssc(Cl)c1Cl,inactive
16,O=C(CBr)OCc1ccccc1,inactive

row,SMILES,outcome
1,CCOP(=O)(O)C(N)=O,inactive
2,CCOC(=O)c1ccccc1N,inactive
3,O=C(O)CF,inactive
4,O=S(=O)(c1ccc(O)cc1)c1ccc(O)cc1,inactive
5,CCCCOCCOP(=O)(OCCOCCCC)OCCOCCCC,inactive
6,O=S1(=O)OCC2C(CO1)C1(Cl)C(Cl)=C(Cl)C2(Cl)C1(Cl)Cl (stereo unspecified),inactive
7,O=[N+]([O-])c1cc(Cl)ccc1Cl,inactive
8,Cn1[nH]nnc1=S,inactive
9,CC(O)C#N (stereo unspecified),inactive
10,CC(C)(C)c1ccccc1OP(=O)(Oc1ccccc1)Oc1ccccc1,inactive
11,CCOP(=S)(OCC)SCSc1ccc(Cl)cc1,inactive
12,Cc1ccc2c(c1N)C(=O)c1ccccc1C2=O,inactive
13,CCOP(=S)(OCC)SCn1nnc2ccccc2c1=O,inactive
14,Nc1ccc(Sc2ccc(N)cc2)cc1,inactive
15,CCCCOCC1CO1 (stereo unspecified),inactive
